# Laboratory results from PubChem BioAssay (NCATS).
# Results filed as inconclusive are left out. Values without a mark were called inactive. Activity calls are given as the source filed them. Calls follow the shape of the dose curve; as a rule, active = well fitted inhibition curve with a large enough effect; inconclusive = small, poorly fitted or top-dose-only effect; inactive = flat fitted curve, though single readings scatter.
# System: NIH3T3
# Test: qHTS assay to identify novel small-molecules to repurpose for Merkel cell carcinoma treatment (AID 1296009); also: nearly all actives have a fitted effect of over 60% in size
# Conditions: MCC and control cell lines, CellTiter-Glo viability, 72 h; at 44.8 µM (top of the series) unless noted
# Summary of the method: (§1)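 Cell viability measured by CellTiter-Glo following 72 hr compound treatment at 37 degree celsius, with NPC and MIPE libraries tested in 8- and 11-point concentration series.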
# % is scaled to controls: 0 for no effect and ±100 for the full control effect; potency is read from the fitted curve at half-maximal effect.
row,SMILES,outcome
1,COc1cc(Oc2ccnc3cc(OC)c(OC)cc23)ccc1NC(=O)NC(C)c1nccs1 (configuration not stated),inactive
2,OCCC#Cc1nc(-c2ccc(F)cc2)c(-c2ccncc2)n1CCCc1ccccc1,inactive
3,O=S(=O)(N=Cc1c(O)ccc2ccccc12)c1cccs1,inactive
4,O=C(C=Cc1ccc(/C=C/C(=O)Nc2ccc(C3=NCCN3)cc2)cc1)Nc1ccc(C2=NCCN2)cc1,inactive
5,CCn1cc(C(=O)O)c(=O)c2cc(F)c(N3CCNC(C)C3)c(F)c21 (configuration not stated),inactive

# System: UISO
# Test: as above
# Conditions: MCC and control cell lines, CellTiter-Glo viability, 72 h; series mostly up to 46 µM; activity change, negative = cytotoxicity: at the top concentration
# Summary of the method: as §1
SMILES,"activity change, negative = cytotoxicity",Potency
CCCCCCCc1ccc(CCc2cccc(O)c2C(=O)O)cc1,12.1%,
COCCNCCCn1c(C(=O)CF)c(-c2ccc(C)cc2)c2c(N)ncnc21,-28%,
COc1cc(F)c(F)c(Nc2ccc(I)cc2F)c1NS(=O)(=O)C1(C[C@H](O)CO)CC1,-7.37%,
N#Cc1ccc(C(c2ccc(C#N)cc2)n2cncn2)cc1,1.69%,
CCOC(=O)N[C@@H]1CC[C@@H]2[C@@H](C1)C[C@H]1C(=O)O[C@H](C)[C@H]1[C@@H]2C=Cc1ccc(-c2cccc(F)c2)cn1,-6.26%,
OCCC#Cc1nc(-c2ccc(F)cc2)c(-c2ccncc2)n1CCCc1ccccc1,-15.2%,
O=C(C=Cc1ccc(/C=C/C(=O)Nc2ccc(C3=NCCN3)cc2)cc1)Nc1ccc(C2=NCCN2)cc1,-2.54%,
Cc1cccc(-c2nn(C(=S)Nc3ccccc3)cc2-c2ccnc3ccccc23)n1,-12.1%,
COc1ccc2nc(S(=O)Cc3ncc(C)c(OC)c3C)[nH]c2c1 (configuration not stated),-16.8%,
CN(C)c1ccc(C2Nc3ccc4ccccc4c3C3=C2C(=O)CC(C)(C)C3)cc1Br (configuration not stated),-1.24%,
COc1cc2nccc(Oc3ccc(NC(=O)NC4CC4)c(Cl)c3)c2cc1C(N)=O,,18.7 µM (active)
NC(=O)c1ccc(-c2nc(-c3ccc4c(c3)OCCO4)c(-c3ccccn3)[nH]2)cc1,-1.66%,
O=C(C1CC1)N1CC[C@@H](Cn2c(-c3ccc(-c4ccc5occc5c4)cc3)nc3cnccc32)C1,-3.44%,
Cc1c(CCOc2ccc(C(=O)O)cc2)c2cc(Cl)ccc2n1C(c1ccccc1)c1ccccc1,-5.19%,
CN(C)c1ccc(Nc2nc(N)n(C(=O)c3c(F)cccc3F)n2)cc1,-4.45%,
CCOC(=O)C1=C[C@]2(CC)CCCN3CCc4c(n1c1ccccc41)[C@@H]32,,inactive
CC(C)(C)OC(=O)CN(Cc1ccc(Cl)cc1)Cc1ccc([N+](=O)[O-])s1,-19.3%,
Cn1c(=O)c(F)c(Nc2ccc(I)cc2F)c2c(=O)n(C[C@@H](O)CO)cnc21,-24.2%,
Nc1ncnc2nc(-c3ccc(N4CCOCC4)nc3)cc(-c3cccc(Br)c3)c12,-5.24%,
Nc1cccc(S(=O)(=O)N2CCCN(S(=O)(=O)c3ccc4c(c3)OCCO4)CC2)c1,-3.82%,
CCn1cc(C(=O)O)c(=O)c2cc(F)c(N3CCNC(C)C3)c(F)c21 (configuration not stated),,inactive
CCOc1cc(N2CCC(O)CC2)ccc1Nc1ncc2c(n1)N(C)c1ccccc1C(=O)N2C,,11.8 µM (active)
